# In article PMC5540273 (PLoS ONE, 2017):
# Columns and labels:
# Conditions in all cases: concentration: 1 μM, replicates: in singlicate; n = 1
# BLK = test system: BLK
# BMPR1A = test system: BMPR1A
# BMPR1B = test system: BMPR1B
# BMPR2 = test system: BMPR2
# BMX = test system: BMX
# BRAF = test system: BRAF
# BRK = test system: T1, BRK
# T1 construct: gene PTK6
# BRSK1 = test system: BRSK1
# BRSK2 = test system: BRSK2
# BTK = test system: BTK
# BUB1 = test system: BUB1
# CAMK1B = test system: CAMK1B
# CAMK1D = test system: CAMK1D
# CAMK1G = test system: CAMK1G
# CAMK1 = test system: CAMK1
# CAMK2A = test system: CAMK2A
# CAMK2B = test system: CAMK2B
# CAMK2D = test system: CAMK2D
# CAMK2G = test system: CAMK2G
# CAMK4 = test system: CAMK4
# 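Note: KINOMEscan kinase panel screen.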
compound,measurement,setting,value
O=C(NOCC1CC1)c1ccc(F)c(F)c1Nc1ccc(I)cc1Cl,%Inh,BLK,0%
same,%Inh,BMPR1A,0%
same,%Inh,BMPR1B,0%
same,%Inh,BMPR2,0%
same,%Inh,BMX,0%
same,%Inh,BRAF,0%
same,%Inh,BRK,0%
same,%Inh,BRSK1,0%
same,%Inh,BRSK2,0%
same,%Inh,BTK,0%
same,%Inh,BUB1,0%
same,%Inh,CAMK1B,0%
same,%Inh,CAMK1D,0%
same,%Inh,CAMK1G,0%
same,%Inh,CAMK1,0%
same,%Inh,CAMK2A,0%
same,%Inh,CAMK2B,0%
same,%Inh,CAMK2D,0%
same,%Inh,CAMK2G,0%
same,%Inh,CAMK4,32%
CN1c2ccc(NCc3ccc(F)cc3)cc2-c2c(cnn2C)S1(=O)=O,%Inh,BLK,0%
same,%Inh,BMPR1A,0%
same,%Inh,BMPR1B,1%
same,%Inh,BMPR2,0%
same,%Inh,BMX,0%
same,%Inh,BRAF,17%
same,%Inh,BRK,0%
same,%Inh,BRSK1,0%
same,%Inh,BRSK2,0%
same,%Inh,BTK,0%
same,%Inh,BUB1,0%
same,%Inh,CAMK1B,0%
same,%Inh,CAMK1D,0%
same,%Inh,CAMK1G,0%
same,%Inh,CAMK1,0%
same,%Inh,CAMK2A,0%
same,%Inh,CAMK2B,0%
same,%Inh,CAMK2D,3%
same,%Inh,CAMK2G,15%
same,%Inh,CAMK4,22%
COc1ccc(CNC(=O)NC2CCN(c3ccnc(Nc4ccc(OC)cc4)n3)C2)cc1 (centres unmarked) [GSK1379727],%Inh,BLK,43%
same,%Inh,BMPR1A,0%
same,%Inh,BMPR1B,0%
same,%Inh,BMPR2,30%
same,%Inh,BMX,6%
same,%Inh,BRAF,0%
same,%Inh,BRK,9%
same,%Inh,BRSK1,0%
same,%Inh,BRSK2,0%
same,%Inh,BTK,12%
same,%Inh,BUB1,56%
same,%Inh,CAMK1B,47%
same,%Inh,CAMK1D,21%
same,%Inh,CAMK1G,0%
same,%Inh,CAMK1,18%
same,%Inh,CAMK2A,0%
same,%Inh,CAMK2B,0%
same,%Inh,CAMK2D,0%
same,%Inh,CAMK2G,8%
same,%Inh,CAMK4,0%
O=C(Nc1n[nH]c2cc(-c3cccc(F)c3)ccc12)C1CC1 [SB-735464],%Inh,BLK,0%
same,%Inh,BMPR1A,16%
same,%Inh,BMPR1B,65%
same,%Inh,BMPR2,28%
same,%Inh,BMX,0%
same,%Inh,BRAF,1%
same,%Inh,BRK,0%
same,%Inh,BRSK1,34%
same,%Inh,BRSK2,33%
same,%Inh,BTK,0%
same,%Inh,BUB1,0%
same,%Inh,CAMK1B,0%
same,%Inh,CAMK1D,22%
same,%Inh,CAMK1G,0%
same,%Inh,CAMK1,31%
same,%Inh,CAMK2A,19%
same,%Inh,CAMK2B,1%
same,%Inh,CAMK2D,0%
same,%Inh,CAMK2G,27%
same,%Inh,CAMK4,0%
CN(C(=O)c1ccc(-c2cc(-c3c[nH]nc3-c3ccccn3)ccn2)cc1)C1CCOCC1 [GW810083],%Inh,BLK,22%
same,%Inh,BMPR1A,0%
same,%Inh,BMPR1B,0%
same,%Inh,BMPR2,24%
same,%Inh,BMX,0%
same,%Inh,BRAF,0%
same,%Inh,BRK,4%
same,%Inh,BRSK1,3%
same,%Inh,BRSK2,8%
same,%Inh,BTK,16%
same,%Inh,BUB1,0%
same,%Inh,CAMK1B,41%
same,%Inh,CAMK1D,20%
same,%Inh,CAMK1G,0%
same,%Inh,CAMK1,0%
same,%Inh,CAMK2A,0%
same,%Inh,CAMK2B,0%
same,%Inh,CAMK2D,0%
same,%Inh,CAMK2G,17%
same,%Inh,CAMK4,20%
O=C(NCCNc1ccnc(Nc2ccc(F)cc2)n1)Nc1ccccc1F [GSK1379880],%Inh,BLK,6%
same,%Inh,BMPR1A,0%
same,%Inh,BMPR1B,0%
same,%Inh,BMPR2,0%
same,%Inh,BMX,0%
same,%Inh,BRAF,0%
same,%Inh,BRK,6%
same,%Inh,BRSK1,0%
same,%Inh,BRSK2,0%
same,%Inh,BTK,0%
same,%Inh,BUB1,31%
same,%Inh,CAMK1B,0%
same,%Inh,CAMK1D,0%
same,%Inh,CAMK1G,0%
same,%Inh,CAMK1,0%
same,%Inh,CAMK2A,0%
same,%Inh,CAMK2B,0%
same,%Inh,CAMK2D,0%
same,%Inh,CAMK2G,0%
same,%Inh,CAMK4,0%
O=C(Nc1cccc(-c2nn3ncccc3c2-c2ccnc(Nc3cccc(C(F)(F)F)c3)n2)c1)c1c(F)cccc1F [GSK299495],%Inh,BLK,95.9%
same,%Inh,BMPR1A,0%
same,%Inh,BMPR1B,0%
same,%Inh,BMPR2,23%
same,%Inh,BMX,72%
same,%Inh,BRAF,69%
same,%Inh,BRK,71%
same,%Inh,BRSK1,0%
same,%Inh,BRSK2,0%
same,%Inh,BTK,66%
same,%Inh,BUB1,80%
same,%Inh,CAMK1B,30%
same,%Inh,CAMK1D,21%
same,%Inh,CAMK1G,9%
same,%Inh,CAMK1,32%
same,%Inh,CAMK2A,100%
same,%Inh,CAMK2B,100%
same,%Inh,CAMK2D,19%
same,%Inh,CAMK2G,11%
same,%Inh,CAMK4,0%
